# Measurements taken from ChEMBL document CHEMBL1961873, “Compounds: GSK PKIS; Assays: Nanosyn kinase panel” (2012).
# How the values were obtained:
# [1] = target: 5'-AMP-activated protein kinase catalytic subunit alpha-2 (Homo sapiens) (UniProt P54646); details: at 1 µM
# [2] = target: T1, NUAK family SNF1-like kinase 1 (Homo sapiens) (UniProt O60285); details: at 0.1 µM
# T1 sequence (whole entry): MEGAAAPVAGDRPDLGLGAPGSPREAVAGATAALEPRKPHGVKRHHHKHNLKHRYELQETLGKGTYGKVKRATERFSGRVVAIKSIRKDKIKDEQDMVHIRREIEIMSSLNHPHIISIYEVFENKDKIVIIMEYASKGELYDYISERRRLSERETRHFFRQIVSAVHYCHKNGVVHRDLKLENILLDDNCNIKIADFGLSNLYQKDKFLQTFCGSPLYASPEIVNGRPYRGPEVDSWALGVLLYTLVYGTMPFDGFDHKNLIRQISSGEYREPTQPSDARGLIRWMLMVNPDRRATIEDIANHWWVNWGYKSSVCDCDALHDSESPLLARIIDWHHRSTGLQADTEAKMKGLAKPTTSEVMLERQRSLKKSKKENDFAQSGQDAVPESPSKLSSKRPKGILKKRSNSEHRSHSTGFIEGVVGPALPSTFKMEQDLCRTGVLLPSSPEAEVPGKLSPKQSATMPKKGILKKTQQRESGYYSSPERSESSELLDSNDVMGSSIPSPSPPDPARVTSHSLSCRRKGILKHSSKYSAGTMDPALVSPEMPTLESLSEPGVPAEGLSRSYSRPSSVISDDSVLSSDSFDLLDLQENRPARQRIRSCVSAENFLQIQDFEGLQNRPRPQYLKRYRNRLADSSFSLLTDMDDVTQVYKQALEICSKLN
# [3] = target: T1, NUAK family SNF1-like kinase 1 (Homo sapiens); details: at 1 µM
# [4] = target: T2, Serine/threonine-protein kinase BRSK1 (Homo sapiens) (UniProt Q8TDC3); details: at 0.1 µM
# T2 sequence (whole entry): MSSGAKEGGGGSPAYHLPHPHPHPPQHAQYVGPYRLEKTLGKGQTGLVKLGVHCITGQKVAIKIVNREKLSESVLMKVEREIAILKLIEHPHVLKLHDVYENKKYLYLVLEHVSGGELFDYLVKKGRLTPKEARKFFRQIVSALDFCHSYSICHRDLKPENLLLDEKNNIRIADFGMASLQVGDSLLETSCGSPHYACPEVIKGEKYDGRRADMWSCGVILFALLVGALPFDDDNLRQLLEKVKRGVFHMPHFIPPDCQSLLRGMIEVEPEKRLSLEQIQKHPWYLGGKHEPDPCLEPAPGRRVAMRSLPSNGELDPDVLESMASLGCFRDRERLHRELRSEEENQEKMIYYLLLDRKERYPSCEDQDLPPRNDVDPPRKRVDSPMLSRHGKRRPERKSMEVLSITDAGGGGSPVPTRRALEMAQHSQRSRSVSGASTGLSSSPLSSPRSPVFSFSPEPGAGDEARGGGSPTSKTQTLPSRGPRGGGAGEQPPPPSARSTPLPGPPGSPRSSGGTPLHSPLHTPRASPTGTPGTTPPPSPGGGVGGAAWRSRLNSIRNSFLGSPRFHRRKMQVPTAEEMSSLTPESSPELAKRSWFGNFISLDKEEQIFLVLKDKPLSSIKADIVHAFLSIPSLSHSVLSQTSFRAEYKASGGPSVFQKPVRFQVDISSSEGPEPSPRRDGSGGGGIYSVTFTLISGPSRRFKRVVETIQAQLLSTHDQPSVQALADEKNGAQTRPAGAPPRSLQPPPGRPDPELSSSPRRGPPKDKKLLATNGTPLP
# [5] = target: T2, Serine/threonine-protein kinase BRSK1 (Homo sapiens); details: at 1 µM
# [6] = target: T3, Serine/threonine-protein kinase BRSK2 (Homo sapiens) (UniProt Q8IWQ3); details: at 0.1 µM
# T3 sequence (whole entry): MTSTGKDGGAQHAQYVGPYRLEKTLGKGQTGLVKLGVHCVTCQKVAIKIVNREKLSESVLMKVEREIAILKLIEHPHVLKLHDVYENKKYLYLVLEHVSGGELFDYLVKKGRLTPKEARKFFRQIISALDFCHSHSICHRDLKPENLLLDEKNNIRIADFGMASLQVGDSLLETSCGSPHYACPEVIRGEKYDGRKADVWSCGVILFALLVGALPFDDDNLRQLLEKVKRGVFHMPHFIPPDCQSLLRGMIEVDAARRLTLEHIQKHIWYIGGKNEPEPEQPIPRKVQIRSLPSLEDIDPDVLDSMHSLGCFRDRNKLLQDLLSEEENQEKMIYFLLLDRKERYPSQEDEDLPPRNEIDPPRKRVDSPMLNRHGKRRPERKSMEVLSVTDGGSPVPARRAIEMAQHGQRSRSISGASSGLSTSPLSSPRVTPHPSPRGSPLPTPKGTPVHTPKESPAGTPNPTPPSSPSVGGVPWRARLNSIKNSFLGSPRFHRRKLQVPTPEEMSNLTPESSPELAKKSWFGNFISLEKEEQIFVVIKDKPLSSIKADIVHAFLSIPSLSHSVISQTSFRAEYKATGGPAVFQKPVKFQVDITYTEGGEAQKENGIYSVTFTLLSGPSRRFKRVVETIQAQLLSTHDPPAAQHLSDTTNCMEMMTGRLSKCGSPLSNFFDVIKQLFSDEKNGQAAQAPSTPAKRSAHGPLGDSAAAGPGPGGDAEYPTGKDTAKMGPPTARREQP
# [7] = target: T3, Serine/threonine-protein kinase BRSK2 (Homo sapiens); details: at 1 µM
# [8] = target: Calcium/calmodulin-dependent protein kinase type 1D (Homo sapiens) (UniProt Q8IU85); details: at 0.1 µM
# [9] = target: Calcium/calmodulin-dependent protein kinase type 1D (Homo sapiens) (UniProt Q8IU85); details: at 1 µM
# [10] = target: Calcium/calmodulin-dependent protein kinase type II subunit alpha (Homo sapiens) (UniProt Q9UQM7); details: at 0.1 µM
# [11] = target: Calcium/calmodulin-dependent protein kinase type II subunit alpha (Homo sapiens) (UniProt Q9UQM7); details: at 1 µM
# [12] = target: Calcium/calmodulin-dependent protein kinase type II subunit delta (Homo sapiens) (UniProt Q13557); details: at 0.1 µM
# [13] = target: Calcium/calmodulin-dependent protein kinase type II subunit delta (Homo sapiens) (UniProt Q13557); details: at 1 µM
# [14] = target: T4, Calcium/calmodulin-dependent protein kinase type IV (Homo sapiens) (UniProt Q16566); details: at 0.1 µM
# T4 sequence (whole entry): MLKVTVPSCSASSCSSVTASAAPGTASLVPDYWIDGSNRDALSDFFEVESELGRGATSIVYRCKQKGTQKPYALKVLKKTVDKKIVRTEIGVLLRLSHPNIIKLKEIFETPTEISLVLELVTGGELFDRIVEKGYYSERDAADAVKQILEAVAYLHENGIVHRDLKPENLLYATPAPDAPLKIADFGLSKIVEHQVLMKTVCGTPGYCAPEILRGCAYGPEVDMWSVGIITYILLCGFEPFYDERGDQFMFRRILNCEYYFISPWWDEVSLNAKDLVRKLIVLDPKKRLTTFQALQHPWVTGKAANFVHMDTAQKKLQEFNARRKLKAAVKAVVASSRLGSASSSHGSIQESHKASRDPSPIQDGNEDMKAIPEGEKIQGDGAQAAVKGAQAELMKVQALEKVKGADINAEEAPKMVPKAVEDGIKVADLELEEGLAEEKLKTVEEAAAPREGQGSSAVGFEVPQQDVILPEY
# [15] = target: T4, Calcium/calmodulin-dependent protein kinase type IV (Homo sapiens); details: at 1 µM
# [16] = target: T5, Serine/threonine-protein kinase Chk1 (Homo sapiens) (UniProt O14757); details: at 0.1 µM
# T5 sequence (whole entry): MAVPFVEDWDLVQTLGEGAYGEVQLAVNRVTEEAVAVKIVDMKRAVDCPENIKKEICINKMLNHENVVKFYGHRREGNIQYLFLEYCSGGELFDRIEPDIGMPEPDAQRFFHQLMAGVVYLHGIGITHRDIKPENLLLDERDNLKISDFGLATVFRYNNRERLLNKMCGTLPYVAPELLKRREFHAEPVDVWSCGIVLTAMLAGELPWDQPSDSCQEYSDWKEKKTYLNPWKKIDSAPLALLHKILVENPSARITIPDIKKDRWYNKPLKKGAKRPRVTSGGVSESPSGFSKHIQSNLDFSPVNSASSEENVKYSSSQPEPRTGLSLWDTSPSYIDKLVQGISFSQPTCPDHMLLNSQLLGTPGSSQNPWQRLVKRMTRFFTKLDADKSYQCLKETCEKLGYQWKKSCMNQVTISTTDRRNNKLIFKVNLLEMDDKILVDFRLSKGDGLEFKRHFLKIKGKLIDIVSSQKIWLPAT
# [17] = target: T5, Serine/threonine-protein kinase Chk1 (Homo sapiens); details: at 1 µM
# [18] = target: Serine/threonine-protein kinase Chk2 (Homo sapiens) (UniProt O96017); details: at 0.1 µM
# [19] = target: Serine/threonine-protein kinase Chk2 (Homo sapiens) (UniProt O96017); details: at 1 µM
# [20] = target: Death-associated protein kinase 1 (Homo sapiens) (UniProt P53355); details: at 0.1 µM;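 further: reported figure is the mean inhibition of DAPK1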
# Sequence of Death-associated protein kinase 1 (Homo sapiens) (P53355 whole entry, looked up): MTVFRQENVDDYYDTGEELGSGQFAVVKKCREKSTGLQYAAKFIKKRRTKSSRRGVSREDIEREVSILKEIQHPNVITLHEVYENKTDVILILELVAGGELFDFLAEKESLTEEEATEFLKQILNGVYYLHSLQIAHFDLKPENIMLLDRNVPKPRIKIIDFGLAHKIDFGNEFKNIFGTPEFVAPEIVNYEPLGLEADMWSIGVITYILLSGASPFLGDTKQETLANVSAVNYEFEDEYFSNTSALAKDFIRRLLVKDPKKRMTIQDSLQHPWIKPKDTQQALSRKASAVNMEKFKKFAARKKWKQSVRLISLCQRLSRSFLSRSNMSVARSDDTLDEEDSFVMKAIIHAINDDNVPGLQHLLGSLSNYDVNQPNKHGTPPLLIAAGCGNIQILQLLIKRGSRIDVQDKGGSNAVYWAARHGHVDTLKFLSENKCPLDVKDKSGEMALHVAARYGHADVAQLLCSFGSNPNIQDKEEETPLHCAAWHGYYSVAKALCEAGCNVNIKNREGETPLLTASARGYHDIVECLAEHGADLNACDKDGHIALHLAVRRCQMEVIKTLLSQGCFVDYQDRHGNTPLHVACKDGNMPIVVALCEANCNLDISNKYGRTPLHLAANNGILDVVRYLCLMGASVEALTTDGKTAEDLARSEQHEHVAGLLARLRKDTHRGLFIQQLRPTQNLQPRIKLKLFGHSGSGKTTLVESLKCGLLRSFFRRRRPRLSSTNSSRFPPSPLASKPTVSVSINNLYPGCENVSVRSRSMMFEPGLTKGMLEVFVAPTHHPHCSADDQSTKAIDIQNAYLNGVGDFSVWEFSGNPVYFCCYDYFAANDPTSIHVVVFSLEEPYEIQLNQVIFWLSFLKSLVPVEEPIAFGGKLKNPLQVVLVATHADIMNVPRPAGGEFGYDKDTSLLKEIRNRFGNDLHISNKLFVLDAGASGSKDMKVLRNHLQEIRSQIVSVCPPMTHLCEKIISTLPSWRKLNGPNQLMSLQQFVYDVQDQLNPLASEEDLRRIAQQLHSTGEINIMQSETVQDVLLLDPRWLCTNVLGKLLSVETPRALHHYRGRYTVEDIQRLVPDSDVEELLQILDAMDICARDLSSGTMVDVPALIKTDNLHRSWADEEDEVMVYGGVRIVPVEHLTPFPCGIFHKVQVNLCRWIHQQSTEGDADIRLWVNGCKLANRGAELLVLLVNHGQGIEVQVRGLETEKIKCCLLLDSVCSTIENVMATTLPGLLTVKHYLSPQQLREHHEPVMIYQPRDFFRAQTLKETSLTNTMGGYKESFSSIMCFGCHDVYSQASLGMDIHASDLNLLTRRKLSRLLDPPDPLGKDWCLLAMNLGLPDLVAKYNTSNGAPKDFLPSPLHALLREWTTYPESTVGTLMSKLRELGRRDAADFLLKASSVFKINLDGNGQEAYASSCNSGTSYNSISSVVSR
# Sequence of Serine/threonine-protein kinase Chk2 (Homo sapiens) (O96017 whole entry): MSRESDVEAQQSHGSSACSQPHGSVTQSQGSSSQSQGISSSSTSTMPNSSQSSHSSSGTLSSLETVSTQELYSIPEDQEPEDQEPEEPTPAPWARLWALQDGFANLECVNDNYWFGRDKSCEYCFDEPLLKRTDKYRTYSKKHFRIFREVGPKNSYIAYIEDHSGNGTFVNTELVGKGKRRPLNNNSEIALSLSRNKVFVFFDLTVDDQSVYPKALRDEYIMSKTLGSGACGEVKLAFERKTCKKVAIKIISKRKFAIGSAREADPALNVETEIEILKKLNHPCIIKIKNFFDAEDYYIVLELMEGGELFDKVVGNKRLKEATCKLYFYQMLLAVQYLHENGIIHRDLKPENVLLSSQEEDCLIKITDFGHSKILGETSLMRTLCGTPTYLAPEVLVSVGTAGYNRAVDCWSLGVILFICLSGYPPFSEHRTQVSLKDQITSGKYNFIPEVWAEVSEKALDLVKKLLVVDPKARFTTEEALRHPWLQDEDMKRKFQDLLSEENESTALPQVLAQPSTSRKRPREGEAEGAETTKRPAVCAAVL
# Sequence of Calcium/calmodulin-dependent protein kinase type II subunit delta (Homo sapiens) (Q13557 whole entry): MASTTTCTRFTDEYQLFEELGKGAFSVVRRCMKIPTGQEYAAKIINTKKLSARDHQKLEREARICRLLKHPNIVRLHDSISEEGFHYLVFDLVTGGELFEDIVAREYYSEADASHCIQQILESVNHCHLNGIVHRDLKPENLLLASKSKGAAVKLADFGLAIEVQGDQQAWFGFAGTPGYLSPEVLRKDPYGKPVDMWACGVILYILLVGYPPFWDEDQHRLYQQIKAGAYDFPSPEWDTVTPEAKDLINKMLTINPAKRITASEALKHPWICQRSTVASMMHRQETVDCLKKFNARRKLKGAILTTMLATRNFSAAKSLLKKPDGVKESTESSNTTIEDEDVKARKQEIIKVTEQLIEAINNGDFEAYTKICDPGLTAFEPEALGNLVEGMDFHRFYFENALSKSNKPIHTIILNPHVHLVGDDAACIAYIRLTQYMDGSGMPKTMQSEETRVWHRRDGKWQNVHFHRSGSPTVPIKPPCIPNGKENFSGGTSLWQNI
# Sequence of 5'-AMP-activated protein kinase catalytic subunit alpha-2 (Homo sapiens) (P54646 whole entry, looked up): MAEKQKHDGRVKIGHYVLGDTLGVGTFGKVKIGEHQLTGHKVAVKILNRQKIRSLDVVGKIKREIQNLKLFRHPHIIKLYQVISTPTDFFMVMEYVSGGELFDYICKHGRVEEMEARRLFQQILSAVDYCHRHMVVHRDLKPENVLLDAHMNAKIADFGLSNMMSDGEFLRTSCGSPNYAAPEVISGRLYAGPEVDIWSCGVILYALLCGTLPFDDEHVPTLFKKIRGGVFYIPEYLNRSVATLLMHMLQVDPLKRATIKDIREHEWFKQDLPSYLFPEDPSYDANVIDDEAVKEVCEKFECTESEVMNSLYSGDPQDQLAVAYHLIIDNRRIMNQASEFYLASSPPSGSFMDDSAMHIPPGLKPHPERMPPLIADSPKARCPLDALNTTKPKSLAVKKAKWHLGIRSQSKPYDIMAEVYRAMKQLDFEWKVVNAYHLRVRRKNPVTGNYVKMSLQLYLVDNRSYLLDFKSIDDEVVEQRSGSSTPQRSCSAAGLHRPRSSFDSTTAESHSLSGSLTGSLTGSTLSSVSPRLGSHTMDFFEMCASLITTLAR
# Sequence of Calcium/calmodulin-dependent protein kinase type 1D (Homo sapiens) (Q8IU85 whole entry, looked up): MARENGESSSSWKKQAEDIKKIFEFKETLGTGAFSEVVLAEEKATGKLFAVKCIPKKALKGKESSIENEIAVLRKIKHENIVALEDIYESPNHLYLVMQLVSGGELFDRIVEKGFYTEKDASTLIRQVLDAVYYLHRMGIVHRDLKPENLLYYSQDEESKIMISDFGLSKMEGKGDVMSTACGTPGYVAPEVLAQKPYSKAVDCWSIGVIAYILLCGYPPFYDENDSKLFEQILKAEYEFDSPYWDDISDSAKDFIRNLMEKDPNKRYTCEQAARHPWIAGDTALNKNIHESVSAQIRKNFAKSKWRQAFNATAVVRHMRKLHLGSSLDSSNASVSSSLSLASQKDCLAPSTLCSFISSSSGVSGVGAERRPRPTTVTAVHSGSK
# Sequence of Calcium/calmodulin-dependent protein kinase type II subunit alpha (Homo sapiens) (Q9UQM7 whole entry): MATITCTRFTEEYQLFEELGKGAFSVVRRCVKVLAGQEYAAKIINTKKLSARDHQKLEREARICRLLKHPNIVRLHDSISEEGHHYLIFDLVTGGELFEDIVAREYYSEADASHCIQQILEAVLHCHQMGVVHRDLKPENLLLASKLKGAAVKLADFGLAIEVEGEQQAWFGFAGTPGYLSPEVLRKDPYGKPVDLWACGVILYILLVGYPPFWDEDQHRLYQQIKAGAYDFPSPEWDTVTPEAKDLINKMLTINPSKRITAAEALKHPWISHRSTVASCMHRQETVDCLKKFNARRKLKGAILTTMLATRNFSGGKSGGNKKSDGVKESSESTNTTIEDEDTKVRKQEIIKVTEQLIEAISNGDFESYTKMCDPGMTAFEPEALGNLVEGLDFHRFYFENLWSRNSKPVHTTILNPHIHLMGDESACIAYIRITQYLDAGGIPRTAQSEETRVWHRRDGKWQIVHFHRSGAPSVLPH
SMILES,inhibition [1],inhibition [2],inhibition [3],inhibition [4],inhibition [5],inhibition [6],inhibition [7],inhibition [8],inhibition [9],inhibition [10],inhibition [11],inhibition [12],inhibition [13],inhibition [14],inhibition [15],inhibition [16],inhibition [17],inhibition [18],inhibition [19],inhibition [20]
COC(=O)c1cncc(/C=C/c2c(C)cc(O)cc2C)c1,2.21%,3.22%,8.1%,-1.29%,7.61%,1.09%,6.54%,-0.5%,-0.32%,1.91%,3.06%,1.37%,3%,-2.74%,-4.13%,3.13%,3.49%,2.38%,4.27%,4.88%
c1ccc(Cc2nc3ccc(Nc4ncnc5ccccc45)cc3[nH]2)cc1,2.91%,4.96%,5.29%,-0.34%,3.16%,1.93%,5%,-0.7%,0.04%,2.75%,2%,1.68%,2.41%,-2.03%,-1.81%,2.86%,9.39%,1.71%,5.02%,3.43%
O=C1Nc2ccc(-c3cccnc3)cc2C1=Cc1cc(Br)c(O)c(Br)c1,7.03%,-0.34%,4.71%,2.51%,4.37%,2.22%,2.32%,1.08%,4.01%,2.95%,5.84%,3.26%,7.6%,0.54%,-0.48%,3.16%,0.96%,3.4%,8.93%,1.41%
N#Cc1c(NC(=O)c2ccccc2F)sc2c1CCCC2,0.55%,2.6%,3.42%,0.36%,1.62%,1.76%,3.8%,-0.22%,0.3%,-2.24%,-0.29%,-2.56%,1.91%,0.87%,1.11%,-0.69%,-3.66%,-0.83%,-2.63%,-1.42%
